These results are taken from PubChem BioAssay (EPA / NIEHS).

Read-out in assay [1]: TIMP metallopeptidase inhibitor 1 (TIMP1), TIMP1 (gene 7076)
As to the kind of experiment: BSK_hDFCGF_TIMP1: BioMAP Diversity Plus: hDFCGF Assay for TIMP metallopeptidase inhibitor 1 (TIMP1) Biomarker Activity (AID 2283062). The note with it: primary human foreskin fibroblasts; actives raise or lower the signal. The essentials:
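Human foreskin fibroblast primary cultures dosed for 24 h; secreted/surface TIMP-1 quantified by ELISA. Bidirectional curve fitting against DMSO baseline; cytotoxicity tracked in parallel cultures by SRB total-protein staining.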

Read-out in assay [2]: Monokine induced gamma interferon (MIG), CXCL9 (gene 4283)
As to the kind of experiment: BSK_hDFCGF_MIG: BioMAP Diversity Plus: hDFCGF Assay for Monokine induced gamma interferon (MIG) Biomarker Activity (AID 2283063). The note with it: primary human foreskin fibroblasts; actives raise or lower the signal. Put shortly:
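MIG/CXCL9 measured by ELISA 24 h after dosing primary human skin fibroblasts. Activity fitted in both directions against DMSO controls. Cytotoxicity was checked in parallel cultures by SRB staining read at 560 nm.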

Read-out in assay [3]: Matrix Metallopeptidase 1 (MMP1), MMP1 (gene 4312)
As to the kind of experiment: BSK_hDFCGF_MMP1: BioMAP Diversity Plus: hDFCGF Assay for Matrix Metallopeptidase 1 (MMP1) Biomarker Activity (AID 2283064). The note with it: primary human foreskin fibroblasts; actives raise or lower the signal. Put shortly:
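hDFCGF primary fibroblasts (human foreskin); chemical added; 24 h; MMP1 by ELISA; bidirectional fit vs DMSO.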

Read-out in assay [4]: Vascular cell adhesion molecule 1 (VCAM1), VCAM1 (gene 7412)
As to the kind of experiment: BSK_hDFCGF_VCAM1: BioMAP Diversity Plus: hDFCGF Assay for Vascular cell adhesion molecule 1 (VCAM1) Biomarker Activity (AID 2283065).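 For AC50: VCAM-1 protein level quantified by ELISA after 24 h chemical exposure.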 The note with it: primary human foreskin fibroblasts; actives raise or lower the signal. Put shortly:
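Human foreskin fibroblast primary cells dosed with chemical, VCAM-1 measured by ELISA at 24 h. Bidirectional curve fitting relative to DMSO as negative control/baseline.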

Read-out in assay [5]: Intercellular Adhesion Molecule 1 (ICAM1), ICAM1 (gene 3383)
As to the kind of experiment: BSK_KF3CT_ICAM1: BioMAP Diversity Plus: KF3CT Assay for Intercellular Adhesion Molecule 1 (ICAM1) Biomarker Activity (AID 2283067). The note with it: primary human keratinocytes with fibroblasts; actives raise or lower the signal. The essentials: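 Human keratinocyte–foreskin fibroblast co-culture was treated for 24 h. Cell-surface ICAM-1 was quantified by ELISA, fitted bidirectionally relative to DMSO. Cytotoxicity was checked in parallel cultures by SRB total-protein staining.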

Read-out in assay [6]: Interferon-gamma inducible Protein 10 (IP10), CXCL10 (gene 3627)
As to the kind of experiment: BSK_KF3CT_IP10: BioMAP Diversity Plus: KF3CT Assay for Interferon-gamma inducible Protein 10 (IP10) Biomarker Activity (AID 2283068). The note with it: primary human keratinocytes with fibroblasts; actives raise or lower the signal. Put shortly: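 Human keratinocyte plus foreskin fibroblast primary co-culture exposed to test chemical for 24 h; IP-10 measured by ELISA. Concentration-response fitted bidirectionally against DMSO control as baseline.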

Assay [7] is described as follows: BSK_KF3CT_SRB: Viability Assessment in the BioMAP Diversity Plus: KF3CT Assay (AID 2283069).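 Note: total protein by sulforhodamine B staining as a cytotoxicity measure; fitted for both signal gain and loss against DMSO baseline.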 The note with it: primary human keratinocytes with fibroblasts. The essentials:
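Keratinocytes co-cultured with foreskin fibroblasts (human primary); chemical added, 24 h; fix 10% TCA, stain 0.1% SRB, A560. Bidirectional fit vs DMSO.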

Read-out in assay [8]: Interleukin-1 alpha (IL1a), IL1A (gene 3552)
As to the kind of experiment: BSK_KF3CT_IL1a: BioMAP Diversity Plus: KF3CT Assay for Interleukin-1 alpha (IL1a) Biomarker Activity (AID 2283070). The note with it: primary human keratinocytes with fibroblasts; actives raise or lower the signal. The essentials:
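Chemicals were dosed onto co-cultured human keratinocytes and foreskin fibroblasts, IL-1a was quantified by ELISA at 24 h, and activity was fitted in both directions relative to DMSO controls.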

Read-out in assay [9]: TIMP metallopeptidase inhibitor 2 (TIMP2), TIMP2 (gene 7077)
As to the kind of experiment: BSK_KF3CT_TIMP2: BioMAP Diversity Plus: KF3CT Assay for TIMP metallopeptidase inhibitor 2 (TIMP2) Biomarker Activity (AID 2283071). The note with it: primary human keratinocytes with fibroblasts; actives raise or lower the signal. Put shortly:
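Co-culture of human primary keratinocytes and foreskin fibroblasts, measured 24 h after chemical dosing. TIMP-2 quantified by ELISA and fitted in both directions relative to DMSO. Cytotoxicity checked in parallel cultures by SRB total-protein staining.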

Read-out in assay [10]: Transforming growth factor beta 1 (TGFb1), TGFB1 (gene 7040)
As to the kind of experiment: BSK_KF3CT_TGFb1: BioMAP Diversity Plus: KF3CT Assay for Transforming growth factor beta 1 (TGFb1) Biomarker Activity (AID 2283072). The note with it: primary human keratinocytes with fibroblasts; actives raise or lower the signal. The essentials:
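Human keratinocyte/foreskin fibroblast co-culture; TGF-b1 measured by ELISA 24 h after dosing, fitted bidirectionally versus DMSO. Cytotoxicity checked in parallel cultures by total protein (SRB staining, 560 nm).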

Read-out in assay [11]: C-C motif chemokine 2 (Homo sapiens) (UniProt P13500)
As to the kind of experiment: BSK_KF3CT_MCP1: BioMAP Diversity Plus: KF3CT Assay for Monocyte Chemoattractant Protein 1 (MCP1/CCL2) Biomarker Activity (AID 2283073). The note with it: primary human keratinocytes with fibroblasts; actives raise or lower the signal. Put shortly: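 Human keratinocyte–foreskin fibroblast co-culture; MCP-1 measured by ELISA 24 h after dosing. Bidirectional fit vs DMSO; cytotoxicity tracked by SRB total protein in parallel cultures.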

Read-out in assay [12]: Matrix Metallopeptidase 9 (MMP9), MMP9 (gene 4318)
As to the kind of experiment: BSK_KF3CT_MMP9: BioMAP Diversity Plus: KF3CT Assay for Matrix Metallopeptidase 9 (MMP9) Biomarker Activity (AID 2283074). The note with it: primary human keratinocytes with fibroblasts; actives raise or lower the signal. Put shortly:
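Human keratinocyte/foreskin fibroblast co-culture; compound added; 24 h; MMP-9 by ELISA; bidirectional fit vs DMSO baseline.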

Read-out in assay [13]: urokinase plasminogen activator (uPA), PLAU (gene 5328)
As to the kind of experiment: BSK_KF3CT_uPA: BioMAP Diversity Plus: KF3CT Assay for urokinase plasminogen activator (uPA) Biomarker Activity (AID 2283075). The note with it: primary human keratinocytes with fibroblasts; actives raise or lower the signal. Put shortly: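 ELISA readout of uPA, analyzed for signal gain or loss relative to DMSO, from a human primary keratinocyte–foreskin fibroblast co-culture measured 24 h after chemical treatment.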

Read-out in assay [14]: CD40, CD40 (gene 958)
As to the kind of experiment: BSK_LPS_CD40: BioMAP Diversity Plus: LPS Assay for CD40 Biomarker Activity (AID 2283076). The note with it: primary human HUVEC with PBMC; actives raise or lower the signal. The essentials:
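HUVEC plus PBMC co-culture stimulated with LPS; CD40 quantified by ELISA 24 h after compound dosing. Fitting was bidirectional relative to DMSO. SRB staining of parallel cultures flagged overt cytotoxicity.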

Read-out in assay [15]: E-selectin (Homo sapiens) (UniProt P16581)
As to the kind of experiment: BSK_LPS_Eselectin: BioMAP Diversity Plus: LPS Assay for Eselectin Biomarker Activity (AID 2283077). The note with it: primary human HUVEC with PBMC; actives raise or lower the signal. Put shortly:
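Human umbilical vein endothelial cells co-cultured with PBMC under LPS stimulation; cell-surface E-selectin measured by ELISA 24 h after dosing. Change in either direction versus DMSO, with SRB total-protein staining in parallel cultures for cytotoxicity.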

Read-out in assay [16]: Interleukin-8 (IL8), CXCL8 (gene 3576)
As to the kind of experiment: BSK_LPS_IL8: BioMAP Diversity Plus: LPS Assay for Interleukin-8 (IL8) Biomarker Activity (AID 2283078). The note with it: primary human HUVEC with PBMC; actives raise or lower the signal. The essentials:
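Human umbilical vein endothelial cells co-cultured with PBMC, LPS-stimulated, exposed to compound for 24 h. IL-8 quantified by ELISA; fitted in both directions against DMSO, with SRB total-protein staining of parallel cultures for cytotoxicity.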

A short description of assay [17]: BSK_LPS_SRB: Viability Assessment in the BioMAP Diversity Plus: LPS Assay (AID 2283079).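 Note: total protein by sulforhodamine B absorbance as a cytotoxicity measure; measured one day after compound addition; fitted in both directions against DMSO so loss or gain of signal counts.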 The note with it: primary human HUVEC with PBMC. The essentials: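 Co-culture of human umbilical vein endothelial cells and PBMC, read 24 h after dosing. Total protein by 0.1% SRB staining after 10% TCA fixation, absorbance at 560 nm; bidirectional fit against DMSO.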
Read-out in assay [18]: Interleukin-1 alpha (IL1a), IL1A (gene 3552)
As to the kind of experiment: BSK_LPS_IL1a: BioMAP Diversity Plus: LPS Assay for Interleukin-1 alpha (IL1a) Biomarker Activity (AID 2283080). The note with it: primary human HUVEC with PBMC; actives raise or lower the signal. Put shortly:
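Human umbilical vein endothelial cells co-cultured with PBMC and stimulated with LPS; IL-1a measured by ELISA 24 h after dosing. Bidirectional fitting against DMSO; cytotoxicity checked by SRB staining in parallel cultures.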

Read-out in assay [19]: Monocyte Chemoattractant Protein-1 (MCP1), CCL2 (gene 6347)
As to the kind of experiment: BSK_LPS_MCP1: BioMAP Diversity Plus: LPS Assay for Monocyte Chemoattractant Protein-1 (MCP1) Biomarker Activity (AID 2283081).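 For AC50: secreted MCP-1 protein quantified by ELISA in culture supernatant.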 The note with it: primary human HUVEC with PBMC; actives raise or lower the signal. Put shortly: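 Human umbilical vein endothelial cells co-cultured with PBMC, LPS-stimulated; secreted MCP-1 measured by ELISA 24 h after compound addition. Bidirectional curve fitting against DMSO baseline; SRB total-protein staining in parallel cultures for cytotoxicity.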

Read-out in assay [20]: Plasminogen activator inhibitor-1 (PAI1), SERPINE1 (gene 5054)
As to the kind of experiment: BSK_hDFCGF_PAI1: BioMAP Diversity Plus: hDFCGF Assay for Plasminogen activator inhibitor-1 (PAI1) Biomarker Activity (AID 2283066). The note with it: primary human foreskin fibroblasts; actives raise or lower the signal. Put shortly:
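Human foreskin fibroblast primary cells, 24 h chemical exposure; PAI-1 measured by ELISA. Bidirectional fitting relative to DMSO; parallel cultures stained with SRB for total protein to flag overt cytotoxicity.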

Calls of active or inactive are those of the source. Rule for the calls: active = hit-call score of the fitted dose curve at least 0.9, where 1 is the maximum; inactive = score below 0.9.

Chain of E-selectin (Homo sapiens) (P16581 whole entry, looked up): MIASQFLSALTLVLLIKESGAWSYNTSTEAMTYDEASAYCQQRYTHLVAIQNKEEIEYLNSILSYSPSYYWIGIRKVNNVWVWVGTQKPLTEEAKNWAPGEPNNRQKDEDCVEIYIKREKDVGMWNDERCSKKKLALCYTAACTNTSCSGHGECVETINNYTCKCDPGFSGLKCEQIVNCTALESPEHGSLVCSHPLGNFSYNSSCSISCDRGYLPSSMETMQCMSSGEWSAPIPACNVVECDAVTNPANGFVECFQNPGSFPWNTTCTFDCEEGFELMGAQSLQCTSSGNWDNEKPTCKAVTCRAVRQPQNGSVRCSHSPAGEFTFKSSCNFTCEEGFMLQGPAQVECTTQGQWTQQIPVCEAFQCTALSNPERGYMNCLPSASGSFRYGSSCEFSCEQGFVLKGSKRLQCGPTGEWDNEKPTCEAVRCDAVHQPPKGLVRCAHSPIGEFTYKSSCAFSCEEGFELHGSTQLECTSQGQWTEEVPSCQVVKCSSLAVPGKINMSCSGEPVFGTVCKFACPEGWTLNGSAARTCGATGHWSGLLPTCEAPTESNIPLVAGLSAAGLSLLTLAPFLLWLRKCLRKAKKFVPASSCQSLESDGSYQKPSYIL

For the compound `COC(=O)c1ccccc1N`, the outcome in assay [1], in assay [2], in assay [3], in assay [4], in [5] and in assay [6] was inactive. Further, the result in [7], in [8], in assay [9], in assay [10], in [11] and in [12] was inactive. Moreover, the outcome in [13], in assay [14], in assay [15], in assay [16], in assay [17] and in assay [18] was inactive. Besides, the outcome in assay [19] was inactive.

Regarding `CC(C)(OOC(C)(C)c1ccccc1)c1ccccc1`, the outcome in [1], in assay [5], in [6], in assay [7], in assay [8] and in [9] was inactive. The outcome in assay [10], in [11], in assay [12] and in [13] was inactive. Further, the concentration at half-maximal activity (AC50) in assay [2] is 20 µM (active); in assay [3], 38.1 µM (active); in [4], 28.8 µM (active); in assay [20], 15.4 µM (active); in [14], 34.6 µM (active); in [15] it was 34 µM (active). In addition, the AC50 was 30.1 µM (active) in [16], 36.8 µM (active) in assay [17], 29.2 µM (active) in assay [18] and 30.4 µM (active) in assay [19].

As to `Cc1ccc([N+](=O)[O-])cc1`, the outcome in [1], in assay [2], in assay [3], in [4], in assay [5] and in [6] was inactive. Besides, the result in [7], in assay [8], in assay [9], in [10], in assay [11] and in assay [12] was inactive. Further, the outcome in assay [13], in assay [14], in assay [15], in assay [16], in assay [17] and in [18] was inactive. In addition, in [19], the result was inactive.

By AC50 is commonly meant the concentration giving half of the maximal activity seen.
